The entries come from a sample that favours hits as a whole.
Rtt109 Vps75: inhibitors of Candida albicans Rtt109/Vps75 histone acetyltransferase | AID 540336 | Q5AAJ8 | purified Rtt109/Vps75, ThioGlo CoA-SH fluorescence, 4 h | inhibition, % at 34.9 µM | 330,000 tested, 0.16% active;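 active means inhibition of at least 50% in every replicate; inconclusive means best replicate reaches 50% inhibition but some replicates fall short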
Target sequence (Q5AAJ8 whole entry, looked up): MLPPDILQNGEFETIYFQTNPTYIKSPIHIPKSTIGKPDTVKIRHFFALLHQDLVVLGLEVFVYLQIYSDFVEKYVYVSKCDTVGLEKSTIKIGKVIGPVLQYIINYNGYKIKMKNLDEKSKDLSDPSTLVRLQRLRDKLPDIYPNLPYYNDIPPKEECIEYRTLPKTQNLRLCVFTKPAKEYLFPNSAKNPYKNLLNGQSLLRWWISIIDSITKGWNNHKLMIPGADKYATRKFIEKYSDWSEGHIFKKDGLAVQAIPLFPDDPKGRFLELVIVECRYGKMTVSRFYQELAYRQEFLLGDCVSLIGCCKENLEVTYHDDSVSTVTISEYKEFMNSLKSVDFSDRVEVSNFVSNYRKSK
DENV2 CPE: inhibitors of DENV2 cytopathic effect. 350,000 tested, 1.7% active. AID 651640. DENV2-infected cells, cytopathic effect rescue, plate reader. CPE inhibition, % at 9.99 µM; in the data active means CPE inhibition above about 20%, passing the limit was not always enough; inconclusive means no clear call, values can overlap the other calls; tested in BHK-21 cells;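 further: 0% = median of neutral control wells and 100% = median of positive control wells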
N-glyco inh: blocks N-linked glycosylation in D54 reporter cells. D54 ERlucT glycosylation luciferase reporter, 24 h; percent of 100 nM tunicamycin response. reporter increase, % at 12.5 µM. 360,000 tested, 0.23% active. AID 588692;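 active means mean luciferase reporter signal, scaled so untreated is 0 and the glycosylation-blocking control 100, at or above a set limit in every replicate; inconclusive means mean reaches the limit but not every replicate does; inactive means mean below the limit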;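 further: luciferase carries N-glycosylation sites so blocking glycosylation raises the light; 0% = median of neutral control wells and 100% = median of 100 nM tunicamycin wells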
PglD inh: blocks C. jejuni PglD acetyltransferase activity. purified PglD enzyme, DTNB colorimetric CoA detection. inhibition, % at 12.5 µM. 360,000 tested, 0.098% active. AID 602405; in the data active means inhibition above about 16%, passing the limit was not always enough; inconclusive means no clear call, values can overlap the other calls
The depositor's hits bear a star; ? = inconclusive; nt = no result shown.

SMILES | Rtt109 Vps75 | DENV2 CPE | N-glyco inh | PglD inh
C[C@H]1CCCCO[C@@H](CN(C)C(=O)Nc2cccc3ccccc23)[C@@H](C)CN([C@@H](C)CO)C(=O)c2cc(NC(=O)Cc3ccccc3)ccc2O1 | nt | 83* | nt | 1
CCc1c(-c2ccccc2)ncn1Cc1cccc(-c2ccccc2)c1 | nt | 1 | nt | nt
C[C@H](CO)N1C[C@H](C)[C@@H](CN(C)C(=O)CN(C)C)Oc2cc(Br)ccc2S1(=O)=O | nt | 33* | nt | -5
Cc1ccc(NC(=S)c2ccc(N(C)C)cc2)cc1 | -9 | nt | -15 | nt
C[C@@H]1CCCCO[C@H](CN(C)C(=O)Nc2ccc3c(c2)OCO3)[C@H](C)CN([C@@H](C)CO)C(=O)c2cc(NC(=O)NC3CCCCC3)ccc2O1 | nt | nt | nt | 7
Cc1cc(C)c2nc(SC(C)C(=O)NCC(=O)Nc3ccc(F)c(F)c3F)cc(C)c2c1 (stereo not drawn) | 2 | 28* | -2 | nt
O=C(C[C@H]1C[C@@H]2c3cc(NS(=O)(=O)c4ccc(F)cc4)ccc3O[C@@H]2[C@@H](CO)O1)NCc1ccc(Cl)cc1 | nt | 10 | nt | 2
O=C(NCC[C@H]1CC[C@H](NS(=O)(=O)c2ccc(Oc3ccccc3)cc2)[C@@H](CO)O1)C1CC1 | nt | 85* | nt | 1
C[C@@H]1CN([C@@H](C)CO)C(=O)c2cc(NC(=O)C3CCCCC3)ccc2O[C@H]1CN(C)CC1CCCCC1 | nt | 4 | nt | 3
CO[C@H]1CN(C)C(=O)c2cc(NC(=O)c3ccccc3)ccc2OC[C@@H](C)N(C(=O)CN(C)C)C[C@@H]1C | nt | -1 | nt | 2
COc1ccc(C(=O)Nc2cc(OC)c(NC(=O)c3ccco3)cc2OC)cc1 | 57* | nt | 4 | nt
CC1OC(OC2C(CO)OC(OCC3OC(OC(=O)[C@@]45CCC(C)(C)C[C@@H]4C4=CC[C@@H]6[C@@]7(C)CCC(OC8OCC(O)C(O)C8OC8OC(C)C(O)C(O)C8O)[C@@](C)(CO)C7CC[C@@]6(C)[C@]4(C)CC5)C(O)C(O)C3O)C(O)C2O)C(O)C(O)C1O (stereo partly drawn) | -7 | -2 | 2 | 0
CCC(=O)Nc1ccc2c(c1)OC[C@H](C)N(C(=O)C1CC1)C[C@@H](C)[C@H](OC)CN(C)C2=O | nt | -5 | nt | -6
COC(=O)CC/C(C)=N\Nc1ccc([N+](=O)[O-])cc1[N+](=O)[O-] | -17 | nt | 1 | 1
O=C1c2ccc(Br)cc2C(=O)N1c1ccc(Cl)cn1 | 2 | 0 | 2 | -2
CO[C@H]1CN(C)C(=O)c2cc(NC(=O)Nc3ccccc3)ccc2OC[C@@H](C)N(C(=O)CC2CC2)C[C@@H]1C | nt | -3 | nt | 1
COc1ccc(S(=O)(=O)Nc2ccc3c(c2)CC(=O)N([C@@H](C)CO)C[C@H](C)[C@H](CN(C)C)O3)cc1 | nt | 3 | nt | 6
CCCNC(=O)N1[C@@H]2CNC[C@H]1C2c1ccc(-c2ccc(C#N)cc2)cc1 (stereo partly drawn) | nt | 18 | nt | nt
CCS(=O)(=O)NCC[C@H]1CC[C@H](NS(=O)(=O)c2ccccc2C)[C@H](CO)O1 | nt | 1 | nt | -2
COc1cccc(NC(=O)N(C)C[C@@H]2Oc3cc(C#Cc4ccc(F)cc4)ccc3S(=O)(=O)N([C@H](C)CO)C[C@@H]2C)c1 | nt | -2 | nt | 4
O=C(C[C@@H]1CC[C@H]2[C@@H](COC[C@H](O)CN2CC2CCCCC2)O1)NCc1ccc(Cl)cc1 | nt | -11 | nt | 0
N#CC1(NC(=O)CSc2ccccn2)CCCCC1 | 2 | 111* | 1 | nt
CCCNC(=O)N1C[C@@H]2[C@H](c3ccccc31)[C@H](CO)N2Cc1ccc(F)cc1 | nt | -6 | nt | 0
CCc1c(C2CC2)ncn1Cc1cccc(-c2ccccc2)c1 | nt | 20* | nt | nt
C[C@@H]1CN([C@H](C)CO)C(=O)c2cc(NC(=O)Cn3cnnn3)ccc2O[C@H]1CN(C)Cc1ccc2c(c1)OCO2 | nt | 21* | nt | 0
SMILES | Rtt109 Vps75 | DENV2 CPE | N-glyco inh | PglD inh
C[C@@]12C(=O)Nc3ccc(Br)cc3C(=O)N1[C@H]1c3cc(Cl)ccc3OC[C@@H]1[C@@H]2c1ccccc1 | 14 | nt | 17 | 1
Cc1ccccc1S(=O)(=O)NC(=O)C1(C)CCN1C(=O)CCc1cccs1 (stereo not drawn) | nt | ? | -1 | 3
O=C(CNC(=O)c1cccc(Br)c1)N/N=C/c1cccs1 | 59* | 6 | 0 | -18
CC(C)c1cn(CC[C@@H]2CC[C@H](NC(=O)C3CCOCC3)[C@H](CO)O2)nn1 | nt | 31* | nt | nt
CCCCOc1ccc(C2C(C(=O)c3ccc(C)o3)=C(O)C(=O)N2Cc2ccco2)cc1 (stereo not drawn) | 56* | 10 | -1 | -7
COC(=O)CSc1cnc2ccccc2n1 | -5 | nt | 2 | -1
O=C1[C@@H]2Cc3c([nH]c4ccccc34)C(c3ccc([N+](=O)[O-])cc3)N2C(=O)CN1C1CC1 (stereo partly drawn) | 6 | ? | 43* | -5
C[C@@H]1CN([C@@H](C)CO)C(=O)c2cc(NS(=O)(=O)c3ccccc3)ccc2O[C@@H](C)CCCCO[C@@H]1CN(C)CC1CCCCC1 | nt | 55* | nt | 4
C[C@@H]1CCCCO[C@@H](CN(C)Cc2ccncc2)[C@H](C)CN([C@@H](C)CO)C(=O)c2cc(NS(=O)(=O)c3ccc(Cl)cc3)ccc2O1 | nt | 60* | nt | -3
CCc1ccc(-c2nc(CSCC(=O)N3CCN(c4ncccn4)CC3)c(C)o2)cc1 | 5 | 87* | 0 | nt
Cc1ccc(NC(=O)C2(c3cccs3)CCOCC2)cc1C | -8 | 26* | 1 | 1
Cc1noc(C)c1NC(=O)N(C)C[C@H]1OCCCC[C@H](C)Oc2ccc(NC(=O)NC(C)C)cc2C(=O)N([C@H](C)CO)C[C@@H]1C | nt | 102* | nt | -2
C[C@@H]1CCCCO[C@H](CN(C)C)[C@H](C)CN([C@H](C)CO)C(=O)c2cc(NC(=O)c3ccccc3)ccc2O1 | nt | ? | nt | 4
COc1ccc2c3c([nH]c2c1)[C@H](CO)N(Cc1ccccc1F)CC31CCN(CC2CC2)CC1 | nt | 9 | nt | nt
C[C@H](CO)N1C[C@H](C)[C@@H](CN(C)C)Oc2c(NC(=O)C3CCOCC3)cccc2C1=O | nt | 40* | nt | -2
O=C(c1cccc(F)c1)N1C[C@@H]2[C@H](c3ccccc31)[C@@H](CO)N2C(=O)c1cccc(F)c1 | nt | 9 | nt | 0
COC(=O)c1cc(-c2c(-c3cc(OC)c(OC)c(OC)c3)noc2C)cc([N+](=O)[O-])c1 | 14 | 21* | 7 | -1
O=C(C[C@@H]1C[C@@H]2c3cc(NS(=O)(=O)c4ccc(F)cc4)ccc3O[C@@H]2[C@@H](CO)O1)NCC1CC1 | nt | -4 | nt | 4
C[C@@H]1CCCCO[C@H](CN(C)Cc2ccc(C(F)(F)F)cc2)[C@@H](C)CN([C@H](C)CO)C(=O)c2cc(NC(=O)c3ccccc3)ccc2O1 | nt | 12 | nt | 2
C[C@H](CO)N1C[C@H](C)[C@H](CN(C)Cc2ccc(Cl)c(Cl)c2)OCc2ccccc2-c2ccccc2C1=O | nt | -2 | nt | nt
C[C@@H]1CN([C@@H](C)CO)C(=O)c2cc(NC(=O)Nc3ccc(F)cc3)ccc2O[C@@H]1CN(C)CC1CCCCC1 | nt | 5 | nt | 17*
COCC(=O)N(C)C[C@H]1N[C@@](Cc2ccccc2)(C(=O)OC)[C@H]2C(=O)N(C)C(=O)[C@@H]12 | 7 | 0 | 0 | 1
